# Data reported in PubChem BioAssay.
# Values joined by “and” are separate entries in the source; they are usually repeats but may differ in a detail not shown here. Equal values may be shown once. Results filed as inconclusive are left out. For some assays here: Measured potencies and affinities stand elsewhere. Active and inactive are the calls of the source. Unless noted, no rule for the calls is given here. Numbered stars: 1 amine (or outer) side, 2 acyl side, 3 side chain; on linkers, the order of the positions; unused ones are H or OH. Bridge positions count the residues as written; N and C are the ends. Square brackets hold non-standard residues; d marks the D form. Peptide text beside a SMILES is read from it. I, II: the chains in the order shown. Actinocin(9to1) = Cc1c2oc3c(C)ccc(C(=O)[*:1])c3nc-2c(C(=O)[*:2])c(N)c1=O; NMeV = CN[CH](C(=O)O)C(C)C; Sar = CNCC(=O)O
# What was measured:
# [1] = phospholipid biosynthesis inhibitors in animal cells, primary screen, cell-based, LOPAC library, screen 4 (AID 1347384); settings: phospholipid biosynthesis inhibition screen, at 10 µM
# [2] = growth inhibition of DIPG glioma cells, dose response, cell-based, SU-DIPG-IV, MIPE4.0, CellTiter-Glo, qHTS (AID 1347063; cut-off not given, nearly all actives have AC50 up to about 30 µM;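 also: compound exposure lasted 48 hours before the viability readout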); settings: SU-DIPG-IV viability, CellTiter-Glo ATP luminescence
# [3] = growth inhibition of DIPG glioma cells, dose response, cell-based, SU-DIPG-XIII, MIPE5.0, CellTiter-Glo, qHTS (AID 1347064; cut-off not given, nearly all actives have AC50 up to about 23 µM;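 as to AC50: cells exposed to compound for 48 hours before the viability read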); settings: SU-DIPG-XIII viability, CellTiter-Glo ATP luminescence
# [4] = viability loss in pontine glioma line – cell-based, SU-DIPG-XXV, MIPE5.0, CellTiter-Glo, qHTS, dose response (AID 1347065; cut-off not given, nearly all actives have AC50 up to about 26 µM;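 also: cells exposed to compound for 48 hours before ATP readout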); settings: CellTiter-Glo ATP luminescence
# [5] = SU-DIPG-VI glioma cell viability, MIPE4.0 library, CellTiter-Glo luminescence, qHTS (AID 1347066; cut-off not given, nearly all actives have AC50 up to about 30 µM;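 also: cells exposed to compound for 48 hours before readout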); settings: CellTiter-Glo ATP luminescence
# [6] = JHH-DIPG-1 glioma cell viability, MIPE5.0 library, CellTiter-Glo luminescence, qHTS (AID 1347067; cut-off not given, nearly all actives have AC50 up to about 26 µM;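 also: cells exposed to compound for 48 hours before readout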); settings: JHH-DIPG-1 glioma viability, CellTiter-Glo ATP luminescence
# [7] = target: NAD(+) hydrolase SARM1 (Homo sapiens) (UniProt Q6SZW1); assay: SARM1 TIR NADase inhibitors, cell lysate, NAD-Glo luminescence (AID 1508614;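 active = compound whose remaining NAD level is above about 45 nM, limit read from the data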;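 also: higher remaining NAD means stronger inhibition of SARM1 NADase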); settings: SAM-TIR HEK293T lysate NADase, at 1 µM, stronger effect = higher value
# NAD(+) hydrolase SARM1 (Homo sapiens), sequence (Q6SZW1 whole entry, looked up): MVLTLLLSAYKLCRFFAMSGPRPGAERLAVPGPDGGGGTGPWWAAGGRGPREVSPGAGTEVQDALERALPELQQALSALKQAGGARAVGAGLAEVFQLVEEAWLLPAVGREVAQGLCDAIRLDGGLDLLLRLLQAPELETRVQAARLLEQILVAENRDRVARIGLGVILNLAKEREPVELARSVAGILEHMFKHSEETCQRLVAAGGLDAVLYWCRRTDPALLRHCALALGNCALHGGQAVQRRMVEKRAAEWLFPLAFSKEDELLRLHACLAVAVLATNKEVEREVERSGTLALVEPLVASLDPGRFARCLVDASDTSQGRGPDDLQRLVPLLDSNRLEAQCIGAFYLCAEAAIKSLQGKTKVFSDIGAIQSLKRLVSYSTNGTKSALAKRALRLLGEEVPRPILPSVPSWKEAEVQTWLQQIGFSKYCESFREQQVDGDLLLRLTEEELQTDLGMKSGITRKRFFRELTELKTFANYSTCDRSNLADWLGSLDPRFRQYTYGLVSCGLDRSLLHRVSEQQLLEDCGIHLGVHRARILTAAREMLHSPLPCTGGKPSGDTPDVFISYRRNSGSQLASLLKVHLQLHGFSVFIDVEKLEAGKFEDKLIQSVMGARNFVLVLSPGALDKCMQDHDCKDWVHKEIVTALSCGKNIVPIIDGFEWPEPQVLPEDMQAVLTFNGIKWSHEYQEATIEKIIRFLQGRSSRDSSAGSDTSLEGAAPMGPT
# [8] = growth inhibition of DIPG glioma cells, dose response, cell-based, SU-DIPG-XIII, MIPE4.0, CellTiter-Glo, qHTS (AID 1347061; cut-off not given, nearly all actives have AC50 up to about 37 µM;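 also: cells exposed to compound for 48 hours before readout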); settings: SU-DIPG-XIII viability, CellTiter-Glo ATP luminescence
# [9] = target: ATP-dependent translocase ABCB1 (Homo sapiens) (UniProt P08183); assay: MDR1 (ABCB1) efflux transporter inhibition, cell-based (AID 377; in the data active = fluorescence slope change above about 50%); settings: MDR1-expressing cells, fluorescent substrate accumulation slope; stronger effect = higher value; concentration not given here
# ATP-dependent translocase ABCB1 (Homo sapiens), sequence (P08183 whole entry, looked up): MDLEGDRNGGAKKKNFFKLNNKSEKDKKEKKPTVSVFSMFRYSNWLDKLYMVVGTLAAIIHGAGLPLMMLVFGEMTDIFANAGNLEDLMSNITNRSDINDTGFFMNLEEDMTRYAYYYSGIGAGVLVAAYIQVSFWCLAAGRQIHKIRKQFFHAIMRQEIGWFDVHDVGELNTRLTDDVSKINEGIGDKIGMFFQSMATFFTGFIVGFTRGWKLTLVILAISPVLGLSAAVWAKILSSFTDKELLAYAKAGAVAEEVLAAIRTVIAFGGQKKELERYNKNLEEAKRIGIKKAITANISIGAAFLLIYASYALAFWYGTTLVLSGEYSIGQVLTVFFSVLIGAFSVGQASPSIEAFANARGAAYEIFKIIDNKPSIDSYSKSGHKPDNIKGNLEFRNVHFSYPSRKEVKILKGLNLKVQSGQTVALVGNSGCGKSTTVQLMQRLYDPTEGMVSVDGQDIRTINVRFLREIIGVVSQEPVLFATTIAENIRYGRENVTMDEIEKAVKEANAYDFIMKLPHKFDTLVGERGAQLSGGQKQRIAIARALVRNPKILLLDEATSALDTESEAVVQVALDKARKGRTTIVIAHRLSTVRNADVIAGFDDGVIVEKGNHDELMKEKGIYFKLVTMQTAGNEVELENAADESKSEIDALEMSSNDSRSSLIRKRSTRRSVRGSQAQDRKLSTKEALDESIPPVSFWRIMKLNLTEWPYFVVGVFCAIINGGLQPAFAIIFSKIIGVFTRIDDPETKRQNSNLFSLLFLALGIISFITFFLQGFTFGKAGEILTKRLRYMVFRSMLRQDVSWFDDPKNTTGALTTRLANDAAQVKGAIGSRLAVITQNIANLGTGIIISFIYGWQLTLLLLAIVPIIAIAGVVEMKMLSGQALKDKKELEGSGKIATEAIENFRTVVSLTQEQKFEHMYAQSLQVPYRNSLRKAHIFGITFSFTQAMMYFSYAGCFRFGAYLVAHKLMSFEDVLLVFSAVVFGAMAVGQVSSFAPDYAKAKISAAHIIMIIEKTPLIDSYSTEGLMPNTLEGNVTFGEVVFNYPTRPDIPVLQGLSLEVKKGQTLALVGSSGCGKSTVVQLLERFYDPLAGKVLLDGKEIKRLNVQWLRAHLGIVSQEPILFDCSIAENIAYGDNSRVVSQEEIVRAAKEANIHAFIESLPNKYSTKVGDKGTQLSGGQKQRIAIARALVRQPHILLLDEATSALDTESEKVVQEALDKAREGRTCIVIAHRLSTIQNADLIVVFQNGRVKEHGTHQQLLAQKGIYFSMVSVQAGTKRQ
# [10] = polyglutamine-triggered caspase-3 activation inhibitors, cell-based (AID 1583); settings: polyglutamine-induced caspase-3 activation, cell assay; stronger effect = higher value;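 tested at 10 µM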
# [11] = suppressors of polyQ aggregation in yeast, 75Q-TubU reporter (AID 1593); settings: Yeast 75Q polyglutamine aggregation reporter
# [12] = rescue of polyQ-huntingtin neuronal dysfunction in worms, whole organism, C. elegans mechanosensory neurons, N-terminal huntingtin (AID 1599); settings: touch response, stronger effect = higher value
# [13] = inhibitors of mitochondrial cytochrome c release, biochemical, purified mitochondria (AID 1603); settings: stronger effect = lower value;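 also: mouse liver mitochondria challenged with calcium chloride; signal normalized to the plate average as 100%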
# [14] = inhibitors of polyQ protein aggregation (AID 1604); settings: polyglutamine-induced protein aggregation inhibition assay; stronger effect = higher value; tested at 2.5 µM
# [15] = circadian clock period modulators, cell-based, LOPAC library, luminescence reporter (AID 2774); settings: circadian reporter cells, at 7 µM, actives lie on both sides;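 also: values are relative to mean of DMSO wells on each plate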
# [16] = system: Hepatitis C virus NS3 helicase; assay: HCV NS3 helicase inhibitors, primary screen, biochemical, fluorescence polarization, LOPAC1280 library (AID 687035; in the data active = inhibition above about 37%); settings: Purified HCV NS3 helicase, Cy5-dT15 ssDNA binding fluorescence polarization; stronger effect = higher value; concentration not given here
# [17] = Cy5 fluorescence quenching or enhancement artefacts, artefact control for HCV NS3 helicase inhibitor project, biochemical, LOPAC1280 (AID 687037); settings: Cy5-DNA-NS3h complex fluorescence interference counterscreen
# [18] = hESC survival regulators, cell-based (AID 493140); settings: human embryonic stem cell survival screen; stronger effect = higher value;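 also: cells exposed to compounds for four days before counting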
# [19] = target: Mitogen-activated protein kinase 7 (Homo sapiens) (UniProt Q13164); assay: ERK5 transactivation activators in reporter cells, primary screen, cell-based, HTS (AID 1508626;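 active = luciferase signal above three times the same-plate solvent-only control wells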;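 also: luciferase driven by Gal4-ERK5 fusion binding five Gal4 sites before minimal TATA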); settings: HeLa Gal4-ERK5 transactivation, 18 h, at 5 µM, stronger effect = higher value
# Mitogen-activated protein kinase 7 (Homo sapiens), sequence (Q13164 whole entry, looked up, the tested form may be a part): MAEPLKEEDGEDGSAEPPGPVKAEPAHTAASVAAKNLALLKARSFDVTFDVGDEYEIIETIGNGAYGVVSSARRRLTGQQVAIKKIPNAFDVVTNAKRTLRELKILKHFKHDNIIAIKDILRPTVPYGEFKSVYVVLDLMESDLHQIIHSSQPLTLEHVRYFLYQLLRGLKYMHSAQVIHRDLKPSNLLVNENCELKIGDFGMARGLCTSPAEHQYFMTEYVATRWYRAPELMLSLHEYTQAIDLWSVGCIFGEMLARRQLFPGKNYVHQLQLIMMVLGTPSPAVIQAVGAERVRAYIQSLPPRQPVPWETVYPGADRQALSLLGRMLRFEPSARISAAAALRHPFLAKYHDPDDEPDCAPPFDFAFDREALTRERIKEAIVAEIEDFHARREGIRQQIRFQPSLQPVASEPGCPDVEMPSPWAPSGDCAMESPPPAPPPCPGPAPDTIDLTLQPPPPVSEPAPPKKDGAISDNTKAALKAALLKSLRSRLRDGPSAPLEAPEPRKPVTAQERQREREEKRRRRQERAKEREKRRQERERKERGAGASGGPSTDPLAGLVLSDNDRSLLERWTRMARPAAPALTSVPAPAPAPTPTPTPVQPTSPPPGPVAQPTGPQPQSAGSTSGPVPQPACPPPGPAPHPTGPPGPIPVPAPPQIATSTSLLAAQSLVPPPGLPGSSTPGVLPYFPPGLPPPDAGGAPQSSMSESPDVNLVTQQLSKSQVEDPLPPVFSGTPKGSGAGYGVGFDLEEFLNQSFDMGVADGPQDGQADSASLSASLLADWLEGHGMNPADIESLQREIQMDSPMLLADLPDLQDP
# [20] = modifiers of HSF1 nuclear foci, imaging, Selleck Cancer Library (AID 1347162; in the data active = plate-normalised HSF1 focus index below about 0.46); settings: human cells, at 10 µM; SSMD: measured here: HSF1 foci SSMD mean; cell count: measured here: cell number; plate-normalised HSF1 focus index: stronger effect = lower value
structure (smiles),measurement,setting,value
O=C(OC1C[C@@H]2CC3C[C@H](C1)N2CC3=O)c1c[nH]c2ccccc12 (stereo partly specified),outcome,[1],inactive
CCCc1nc(C(C)(C)O)c(C(=O)O)n1Cc1ccc(-c2ccccc2-c2nn[nH]n2)cc1,outcome,[2],inactive
same,outcome,[3],inactive
same,outcome,[4],inactive
same,outcome,[5],inactive
same,outcome,[6],inactive
same,remaining NAD,[7],10 nM (inactive)
"Cc1c2oc3c(C)ccc(C(=O)NC4C(=O)NC(C(C)C)C(=O)N5CCCC5C(=O)N(C)CC(=O)N(C)C(C(C)C)C(=O)OC4C)c3nc-2c(C(=O)NC2C(=O)NC(C(C)C)C(=O)N3CCCC3C(=O)N(C)CC(=O)N(C)C(C(C)C)C(=O)OC2C)c(N)c1=O (stereo unspecified) (I: TVP[Sar][NMeV] / II: TVP[Sar][NMeV]; ester I:1-I:C, II:1-II:C; linker I:N-II:N via Actinocin(9to1); configuration not given here)",outcome,[8],inactive
same,outcome,[2],inactive
same,AC50,[3],3.62 nM (active)
same,AC50,[4],18.2 nM (active)
same,outcome,[5],inactive
same,AC50,[6],6.45 nM (active)
CCN(CC)C(=O)[C@]1(c2ccccc2)C[C@@H]1CN,remaining NAD,[7],10 nM (inactive)
CCC[C@@H]1C[C@@H](C(=O)N[C@H]([C@@H](C)O)[C@H]2O[C@H](SC)[C@H](O)[C@@H](O)C2O)N(C)C1 (stereo partly specified),fluorescence slope change,[9],65% (active)
CN1C2CCC1CC(OC(c1ccccc1)c1ccccc1)C2 (stereo unspecified),inhibition,[10],-6.22%
same,score,[11],1.2
same,rescue above control,[12],-5.92
same,cytochrome c release ratio,[13],1
same,inhibition of aggregation,[14],62%
same,period change,[15],0.035 h (inactive)
same,inhibition,[16],-5% (inactive)
same,fluorescence ratio (interference),[17],1 (inactive)
same,outcome,[1],inactive
O=c1[nH]c2ccccc2c2ccccc12,period change,[15],0.13 h (inactive)
same,inhibition,[16],-3% (inactive)
same,fluorescence ratio (interference),[17],1 (inactive)
same,outcome,[1],inactive
CN(C)[C@@H]1C(=O)C(C(=O)NCN2CCCC2)=C(O)[C@@]2(O)C(=O)C3=C(O)c4c(O)cccc4[C@@](C)(O)C3CC12 (stereo partly specified),fluorescence slope change,[9],66.4% (active)
same,survival,[18],2.5 (inactive)
C=C1/C(=C\C=C2/CCC[C@]3(C)[C@@H]([C@H](C)CCCC(C)(C)O)CC[C@@H]23)C[C@@H](O)C[C@@H]1O,survival,[18],89.6 (inactive)
same,AC50,[2],3320 nM (active)
same,outcome,[3],inactive
same,outcome,[4],inactive
same,AC50,[5],16600 nM (active)
CO[C@H]1/C=C/O[C@@]2(C)Oc3c(C)c(O)c4c(O)c(c5c(c4c3C2=O)NC2(CCN(CC(C)C)CC2)N=5)=NC(=O)/C(C)=C\C=C\[C@H](C)[C@H](O)[C@@H](C)[C@@H](O)[C@@H](C)[C@H](OC(C)=O)[C@@H]1C,survival,[18],5.5 (inactive)
CCN(CC)CCOc1ccc(C(=C(Cl)c2ccccc2)c2ccccc2)cc1,remaining NAD,[7],10 nM (inactive)
same,luciferase signal,[19],68 AU (inactive)
CCC(=O)NS(=O)(=O)c1ccc(-c2c(-c3ccccc3)noc2C)cc1,outcome,[4],inactive
same,outcome,[6],inactive
C[C@]12C=CC(=O)C=C1CC[C@@H]1[C@@H]2[C@@H](O)C[C@@]2(C)[C@H]1CC[C@]2(O)C(=O)COC(=O)CCC(=O)O,remaining NAD,[7],10 nM (inactive)
same,luciferase signal,[19],80 AU (inactive)
CO[C@H]1O[C@@H]2O[C@@]3(C)CC[C@H]4[C@H](C)CC[C@@H]([C@H]1C)[C@@]24OO3,outcome,[8],inactive
same,outcome,[2],inactive
same,outcome,[3],inactive
same,outcome,[4],inactive
same,outcome,[5],inactive
same,outcome,[6],inactive
same,remaining NAD,[7],10 nM (inactive)
CN(C)CC/C=C1/c2ccccc2COc2ccccc21,inhibition,[10],-9.13%
same,score,[11],1.4
same,rescue above control,[12],2.19
same,cytochrome c release ratio,[13],0.69
same,inhibition of aggregation,[14],92.3%
CN1[C@@H](CC(=O)c2ccccc2)CCC[C@H]1C[C@H](O)c1ccccc1,period change,[15],-0.145 h (inactive)
same,survival,[18],11.3 (inactive)
same,inhibition,[16],0% (inactive)
same,fluorescence ratio (interference),[17],1 (inactive)
same,outcome,[1],inactive
CC(=O)SCC(Cc1ccccc1)C(=O)NCC(=O)OCc1ccccc1 (stereo unspecified),fluorescence slope change,[9],12.8% (inactive)
same,survival,[18],6.5 (inactive)
same,AC50,[2],833 nM (active)
same,outcome,[3],inactive
same,outcome,[4],inactive
same,outcome,[6],inactive
same,remaining NAD,[7],10 nM (inactive)
CCCCC[C@H](O)/C=C/[C@H]1[C@H](O)CC(=O)[C@@H]1CCCCCCC(=O)O,survival,[18],35.2 (inactive) and 136 (inactive)
same,outcome,[8],inactive
same,outcome,[2],inactive
same,outcome,[4],inactive
same,outcome,[5],inactive
same,outcome,[6],inactive
C#C[C@]1(O)CC[C@H]2[C@@H]3CCC4=Cc5oncc5CC4(C)[C@H]3CCC21C (stereo partly specified),period change,[15],0.035 h (inactive)
same,inhibition,[16],0% (inactive)
same,fluorescence ratio (interference),[17],1 (inactive)
same,outcome,[1],inactive
Nc1nc2ccc(Cl)cc2c2nc(-c3ccco3)nn12,period change,[15],0.275 h (inactive)
same,inhibition,[16],-2% (inactive)
same,fluorescence ratio (interference),[17],1 (inactive)
same,outcome,[1],inactive
CN1CCc2cc(Cl)c(O)cc2[C@@H](c2ccccc2)C1,period change,[15],0.17 h (inactive)
same,inhibition,[16],-1% (inactive)
same,fluorescence ratio (interference),[17],1 (inactive)
same,outcome,[1],inactive
COc1cccc2c1C(=O)c1c(O)c3c(c(O)c1C2=O)C[C@@](O)(C(=O)CO)C[C@@H]3O[C@H]1C[C@H](N)[C@@H](O)[C@H](C)O1,AC50,[2],833 nM (active)
same,AC50,[3],833 nM (active)
same,AC50,[4],1180 nM (active)
same,AC50,[5],4180 nM (active)
same,AC50,[6],2350 nM (active)
same,SSMD,[20],-16.4
same,cell count,[20],7260
same,plate-normalised HSF1 focus index,[20],0.155 (active)
same,remaining NAD,[7],10 nM (inactive)
same,luciferase signal,[19],20 AU (inactive)
CC[C@]1(O)CC2CN(CCc3c([nH]c4ccccc34)[C@@](C(=O)OC)(c3cc4c(cc3OC)N(C=O)[C@H]3[C@@](O)(C(=O)OC)[C@H](OC(C)=O)[C@]5(CC)C=CCN6CC[C@]43[C@@H]65)C2)C1 (stereo partly specified),SSMD,[20],1.41
same,cell count,[20],6460
same,plate-normalised HSF1 focus index,[20],1.08 (inactive)
Cc1c(O)c(=O)ccn1C,remaining NAD,[7],10 nM (inactive)
CO/N=C(/C(=O)N[C@@H]1C(=O)N2C(C(=O)O)=C(COC(N)=O)CS[C@H]12)c1ccco1,fluorescence slope change,[9],-2.3% (inactive)
same,survival,[18],3.92 (inactive)
CC(=O)N1CCN(c2ccc(OC[C@H]3CO[C@](Cn4ccnc4)(c4ccc(Cl)cc4Cl)O3)cc2)CC1,period change,[15],-0.195 h (inactive)
same,survival,[18],3.25 (inactive)
same,inhibition,[16],-5% (inactive)
same,fluorescence ratio (interference),[17],1 (inactive)
same,outcome,[1],inactive
same,luciferase signal,[19],40 AU (inactive)
CN1CCN(c2nc3cc(C(F)(F)F)ccc3n3cccc23)CC1,period change,[15],-0.085 h (inactive)
same,inhibition,[16],-3% (inactive)
same,fluorescence ratio (interference),[17],1 (inactive)
same,outcome,[1],inactive
CC(C)N=c1cc2n(-c3ccc(Cl)cc3)c3ccccc3nc-2cc1Nc1ccc(Cl)cc1,fluorescence slope change,[9],72.8% (active)
same,survival,[18],11.8 (inactive)
same,remaining NAD,[7],10 nM (inactive)
same,luciferase signal,[19],104 AU (inactive)
COCC1=C(C(=O)OC(C)OC(=O)OC(C)C)N2C(=O)[C@@H](NC(=O)/C(=N\OC)c3csc(N)n3)[C@H]2SC1 (stereo partly specified),remaining NAD,[7],10 nM (inactive)
same,luciferase signal,[19],40 AU (inactive)
COc1cccc2c1C(=O)c1c(O)c3c(c(O)c1C2=O)C[C@@](O)(C(C)=O)C[C@@H]3OC1CC(N)C(O)C(C)O1 (stereo partly specified),fluorescence slope change,[9],95.8% (active)
same,survival,[18],2.17 (inactive)
COc1cc([C@@H]2c3cc4c(cc3[C@@H](O[C@@H]3O[C@@H]5CO[C@@H](C)O[C@H]5[C@H](O)[C@H]3O)[C@H]3COC(=O)[C@H]23)OCO4)cc(OC)c1O,outcome,[8],inactive
same,outcome,[3],inactive
same,outcome,[5],inactive
same,outcome,[6],inactive
same,SSMD,[20],-0.198
same,cell count,[20],6820
same,plate-normalised HSF1 focus index,[20],0.99 (inactive)
same,luciferase signal,[19],48 AU (inactive)
CN1CCN2c3ncccc3Cc3ccccc3C2C1 (stereo unspecified),outcome,[8],inactive
same,outcome,[3],inactive
same,outcome,[4],inactive
same,outcome,[5],inactive
same,outcome,[6],inactive
